Source: ChEMBL document CHEMBL3988442, “University of Dundee, Small-Polar-MMV Screening Library” (2021)

Columns and labels:
[1] = molecular target: T1, Aspartate--tRNA(Asp/Asn) ligase (Mycobacterium tuberculosis (strain ATCC 25618 / H37Rv)) (UniProt P9WFW3); assay: Assay for Asp RNA synthetase-1 from Mycobacterium tuberculosis; assay type: functional; parameters: scale not given: direction of the effect not stated beside the values; settings: 30 µM; note: in the data most compounds retested in dose-response had high values
T1 sequence (whole entry): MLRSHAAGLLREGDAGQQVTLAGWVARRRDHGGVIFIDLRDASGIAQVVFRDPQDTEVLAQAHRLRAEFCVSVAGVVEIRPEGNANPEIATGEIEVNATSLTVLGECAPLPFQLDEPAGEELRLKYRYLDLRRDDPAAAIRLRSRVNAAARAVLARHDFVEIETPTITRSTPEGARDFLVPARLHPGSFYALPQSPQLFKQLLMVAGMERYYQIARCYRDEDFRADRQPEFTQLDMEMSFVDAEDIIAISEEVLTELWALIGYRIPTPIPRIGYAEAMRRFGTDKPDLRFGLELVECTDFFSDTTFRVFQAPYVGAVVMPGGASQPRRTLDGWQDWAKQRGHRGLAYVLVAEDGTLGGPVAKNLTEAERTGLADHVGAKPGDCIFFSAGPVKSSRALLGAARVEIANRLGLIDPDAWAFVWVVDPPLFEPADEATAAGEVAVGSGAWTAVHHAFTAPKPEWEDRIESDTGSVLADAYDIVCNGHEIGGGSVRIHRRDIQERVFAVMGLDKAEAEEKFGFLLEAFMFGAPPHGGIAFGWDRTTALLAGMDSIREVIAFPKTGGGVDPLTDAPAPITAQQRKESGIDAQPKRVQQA

[2] = molecular target: Shiga toxin 2 (Escherichia coli O157:H7) (UniProt P09385+P09386); assay: E. coli 0.157:H7 Shiga Toxin SOP - stx2 screening assay; assay type: functional; parameters: scale not given: direction of the effect not stated beside the values; settings: 30 µM

| SMILES | Percent Effect [1] [%] | Percent Effect [2] [%] |
| --- | --- | --- |
| O=C(Nc1cnccn1)[C@@H]1COC[C@H]2CN(C3CCCC3)C[C@H]21 | -5.7 | 18 |
| CC(C)c1n[nH]c(C2CN(Cc3nnc(C4CC4)o3)CCO2)n1 (stereo unspecified) | -2.26 | 0.109 |
| O=C(C1CCOCC1)N1C[C@@H]2C[C@@H](c3nc(C4CC4)cs3)O[C@@H]2C1 | 2.07 | 17.3 |
| CCn1cc(N2Cc3nc(N)ncc3C2=O)cn1 | -7.32 | -36.6 |
| Cc1nc(C)n(C2CCCN(C(=O)CCCn3ccnc3)C2)n1 (stereo unspecified) | -0.127 | -12.7 |
| Cc1ccc(-c2ncc(C(=O)NCCS(N)(=O)=O)s2)c(C)c1 | 1.7 | 18.5 |
| CSCC[C@H](N)C(=O)NCc1cc2n(n1)CCCN(C(=O)C1CCC1)C2 | -3.26 | 2.24 |
| CN(C)CCNC(=O)c1cnc2c(c1)nc(-c1ccccc1Cl)n2C | 3.74 | 5.62 |
| CCc1ncc(C(=O)N2CCCCC2Cn2cccn2)s1 (stereo unspecified) | -4.28 | 15.5 |
| O=C(CN1CCC(N2CCNC2=O)CC1)NCC(F)(F)F | -5.14 | -3.06 |
| O=C(CN1CCOC(Cn2cccn2)C1)NCCc1ccc(F)cc1 (stereo unspecified) | 4.34 | 12 |
| Cc1nc(N2CCOCC2)nc2c1CN(C(=O)Cc1ccccn1)CC2 | -2.71 | -57.2 |
| Cc1n[nH]c(C)c1NC(=O)CN1CCOC(Cn2cccn2)C1 (stereo unspecified) | -0.605 | 31.6 |
| O=C(Cc1ccccn1)N1CCN(CC2CC2)c2ncccc2C1 | 5.6 | -12.7 |
| Cc1cnc(CN(C)C2CCN(CCc3cnn(C)c3)C2)o1 (stereo unspecified) | -2.22 | 9.7 |
| CN(C)S(=O)(=O)N1CCCC(c2cccc(Cc3ccccc3)n2)C1 (stereo unspecified) | 2.78 | 67.3 |
| CC(C)CN1C(=O)c2ccc(C(=O)NCCc3c[nH]cn3)cc2C1=O | 0.813 | -22.9 |
| O=S(=O)(c1ccccc1)N1CCCCC1c1cc[nH]n1 (stereo unspecified) | 4.1 | 62 |
| CCC1=N[C@@]2(CC[C@@H]3CN(Cc4ccc(Cl)cc4)C[C@@H]32)C(=O)N1 | 0.626 | 3.7 |
| CN(Cc1noc(C2CC2)n1)C1CCN(Cc2nnc(C3CC3)o2)C1 (stereo unspecified) | 4.05 | -15.5 |
| CC(C)=CCN(C)C1CCCN(Cc2noc(C)n2)C1 (stereo unspecified) | 3.23 | 25.2 |
| Cn1cnc2c1C(COCC1CCOCC1)CN(C1CCOCC1)C2 (stereo unspecified) | 3.46 | -20.2 |
| Cc1cc(C)n(C2CN(CC(=O)N(C)Cc3ccc(C)o3)C2)n1 | -0.898 | 0.889 |
| CN(Cc1cccc(F)c1)C(=O)CN1CCCCC1Cn1cncn1 (stereo unspecified) | 5.47 | -9.64 |
| Cc1cnc(CN(C)C2CCN(CC(=O)N(C)c3nccs3)C2)o1 (stereo unspecified) | -1.66 | -15.8 |

| SMILES | Percent Effect [1] [%] | Percent Effect [2] [%] |
| --- | --- | --- |
| COc1cccc(COCC(=O)N2CCCC(c3nncn3C)C2)c1 (stereo unspecified) | -1.97 | 8.24 |
| COCC1CN(C(=O)c2cccn2C)Cc2nccn2C1 (stereo unspecified) | -0.897 | -15.6 |
| c1ncn(Cc2cnc3n2CCN(Cc2ccsc2)CC3)n1 | -1.22 | -2.1 |
| Cc1cccc(-c2noc(CN3CC(n4cc(C)cn4)C3)n2)c1 | -0.577 | -2.34 |
| Cc1nc(C)n(CC2CCCCN2CC(=O)Nc2cccnc2)n1 (stereo unspecified) | -1.56 | 7.21 |
| CC(C(=O)N1CCCN(c2ncccc2C#N)CC1)n1ccnc1 (stereo unspecified) | -0.45 | 24 |
| CC(=O)N1CCOC(c2cc(N3CC(O)C3)nc(C)n2)C1 (stereo unspecified) | -3.6 | 6.14 |
| CC(=O)N1CCN(C(=O)C(C)n2cncn2)CC1 (stereo unspecified) | -4.44 | 1.67 |
| CCc1nc(C2CCCN2Cc2nc(CCOC)no2)no1 (stereo unspecified) | 5.05 | -11.9 |
| O=C(c1cnco1)N1CCCC(Cc2cccc3ncccc23)C1 (stereo unspecified) | 3.23 | -27.4 |
| O=C(NCc1ccccc1)[C@H]1C[C@@H]2CN(S(=O)(=O)C3CC3)C[C@H]1O2 | 6.82 | 2.32 |
| CCn1ncc2c1CCCC2NCc1cccc2c1OCCO2 (stereo unspecified) | -2.02 | -6.1 |
| Cc1noc(C2CCCCN2C(=O)NC2CCCC2)n1 (stereo unspecified) | 5.06 | -14.7 |
| CNC(=O)CCc1cc(C)nc(C2CCCN2)c1 (stereo unspecified) | 0.0149 | -4.41 |
| COCCCN1CCC(NC(=O)C(C)C)CC1 | -2.37 | -36.2 |
| O=C(Nc1nc2c(s1)CN(S(=O)(=O)C1CC1)CC2)c1c(F)cccc1F | -0.834 | 2.22 |
| O=C(NCCN1CCNCC1)c1c(O)c2ccccc2[nH]c1=O | -0.319 | -77.4 |
| O=C(C1CCOC1)N1CC[C@@H](O)[C@@H]1Cc1ccccc1 (stereo partly specified) | -2.71 | -16.7 |
| CN(C)c1ccccc1C(=O)N1C[C@@H](CN2CCOCC2)[C@@H](CO)C1 | -3.28 | 10.2 |
| Cn1nc2c(cc1=O)CN(Cc1nnc(-c3ccco3)o1)CC2 | 15.6 | 2.57 |
| CC(=O)N1CCN(C(=O)CCCc2nc(C(C)C)no2)CC1 | 5.17 | -7.36 |
| CCc1nc2n(n1)CC(NCC(=O)Nc1cc(C)on1)CC2 (stereo unspecified) | -3.4 | 3.33 |
| CC(C)c1nc(C2CCCN2CCc2ccncc2)no1 (stereo unspecified) | 1.61 | -7.28 |
| CC(=O)N1CCCCC1c1nc2c(c(N3CCCCC3)n1)CN(C)CC2 (stereo unspecified) | -1.98 | 2.68 |
| O=S(=O)(CCCN1CCCC1Cn1cncn1)c1ccccc1 (stereo unspecified) | -1.76 | -32.7 |

| SMILES | Percent Effect [1] [%] | Percent Effect [2] [%] |
| --- | --- | --- |
| CCc1ccc(CNC(=O)NC(C)CN2CCOCC2)s1 (stereo unspecified) | 1.38 | -4.66 |
| CCCn1nccc1C(=O)N1CCCN(CCCc2ccccc2)CC1 | -3.6 | -14.4 |
| c1cncc(C2COC3(CCN(CC4CC4)CC3)C2)c1 (stereo unspecified) | -0.915 | -13.1 |
| Cc1nsc(C(=O)N2CCc3ccccc3C2)n1 | -2.11 | -13.9 |
| Cc1cc(C2CCCN(CCCNS(C)(=O)=O)C2)n[nH]1 (stereo unspecified) | -3.97 | 8.81 |
| COCc1nn(C(C)C)c2c1CCN(Cc1cccs1)C2 | -2.9 | 18.3 |
| c1ccc(Cn2cc(CNC3CCc4ncnn4C3)cn2)cc1 (stereo unspecified) | -2.87 | -22.8 |
| Cc1cccc(C(=O)NC(CN2CCCC2=O)c2ccccc2)n1 (stereo unspecified) | -1.37 | 14 |
| Cc1ccc(C(=O)N2CCN(CC(O)c3ccc(F)cc3)CC2)s1 (stereo unspecified) | 0.567 | 32.2 |
| COC(=O)N1CCc2ccc(NC(=O)c3cn(C)nn3)cc2C1 | -0.627 | -90 |
| Cc1cnn(CC2CCCN2Cc2ncc(-c3ccccc3)o2)c1 (stereo unspecified) | 4.6 | 25.3 |
| Cn1cccc1C(=O)N1CCc2ncc(Cn3cccn3)n2CC1 | -0.291 | -19.1 |
| CC(C)CS(=O)(=O)N1C[C@H]2C[C@H](C(=O)NCc3ccccc3)[C@@H](C1)O2 | 2.67 | -41.8 |
| O=C(NCc1cc[nH]n1)N1CCCCC(N2CCCC2)C1 (stereo unspecified) | 2.84 | 14.9 |
| COc1cccc(CN2CCN(c3ccc4nncn4n3)C(C)C2)c1 (stereo unspecified) | -3.34 | 14.8 |
| CC(O)CNCc1ccc(OCc2ccc3c(c2)OCCO3)cc1 (stereo unspecified) | 1.08 | -37.4 |
| CCCc1nnsc1C(=O)NCC1CCN(S(C)(=O)=O)CC1 | -7.1 | -1.41 |
| CN(C(=O)c1cccc(C(=O)NCC(F)(F)F)c1)c1ccccc1 | -2.65 | -62.9 |
| Cc1cccc(-c2ccc(C(=O)NCC(C)(C)C(N)=O)c(=O)[nH]2)c1 | 7.72 | -21.6 |
| Clc1ccccc1C1(c2ccnc(CC3CC3)n2)CCNCC1 | -0.0892 | -10.7 |
| COCCO[C@@H]1C[C@H]2CN(C(=O)c3cnccn3)CCN2C1 | 6.43 | -13 |
| CC(NC(=O)NCC1(O)CCC1)c1ccc(OCC2CC2)c(F)c1 (stereo unspecified) | -6.14 | -4.99 |
| Cc1nc(CN(C)C2CCN(CCCOc3ccccc3)C2)no1 (stereo unspecified) | 2.8 | -39.6 |
